“And” between values parts separate entries of the source, which are not always exact repeats. Identical values can stand only once. ± gives the standard deviation of the averaged measurements.
Key:
Settings in all cases: concentration: 10 µM; 24 h
[1] = system: HCC1569; experiment: cell number relative to DMSO (% of DMSO); higher = more cells (less growth inhibition / toxicity)
Procedure, shortened: (§1)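 H1.0 nuclear intensity or cell number is expressed as percent of the plate control, with the median of replicates taken. HCC1569 and TDF cells were treated with compounds at 10 µM for 24 h at 37 °C, in triplicate, then fixed and immunostained for H1.0 with DAPI as a nuclear stain. HCC1569 values were smoothed to correct for positional effects.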

[2] = system: TDF; experiment: as above
Procedure, shortened: as §1

[3] = system: TDF; experiment: H1.0 immunofluorescence intensity relative to DMSO (% of DMSO); higher = stronger H1.0 induction, active = 120 or more
Procedure, shortened: as §1

[4] = system: HCC1569; experiment: H1.0 immunofluorescence intensity relative to DMSO (% of DMSO); higher = stronger H1.0 induction, active = 140 or more
Procedure, shortened: as §1
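Wherever H1.0 immunofluorescence intensity relative to DMSO is given: TDF is a line of transformed human dermal fibroblasts of mesenchymal origin.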
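Wherever cell number relative to DMSO is given: TDF denotes transformed human dermal fibroblasts of mesenchymal origin.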

Row | SMILES | cell number [1] | cell number [2] | H1.0 immunofluorescence intensity [3] | H1.0 immunofluorescence intensity [4]
1 | O=C1CSC(c2cccc(Br)c2)N1c1cc(Cl)ccc1O (configuration not stated) | 102 | 96.5 | 94.8 (inactive) | 103 (inactive)
2 | CS(=O)(=O)O.Cc1ccc(N(CC2=NCCN2)c2cccc(O)c2)cc1 [Phentolamine mesylate] | 99 | 105 | 97.7 (inactive) | 99.6 (inactive)
3 | N=C(N)c1ccc(OCCCCCOc2ccc(C(=N)N)cc2)cc1.O=S([O-])OCCO.O=S([O-])OCCO [Pentamidine isethionate] | 93.1 | 90.6 | 103 (inactive) | 97.2 (inactive)
4 | O=c1[nH]c(=O)c2nc3ccccc3nc2[nH]1 [Alloxazine] | 101 | 91.6 | 101 (inactive) | 92.1 (inactive)
5 | Cc1ccccc1N1CCN(S(=O)(=O)CC23CCC(CC2NC(=O)C(N)CCS(C)(=O)=O)C3(C)C)CC1.Cl (configuration not stated) | 101 | 104 | 94.1 (inactive) | 99 (inactive)
6 | COc1cc(C=CC(=O)CC(=O)C=Cc2ccc(O)c(OC)c2)ccc1O [Curcumin] | 71.3 | 62.7 | 106 (inactive) | 139 (inactive)
7 | N#Cc1c(-c2ccccc2)no[n+]1[O-] [4-Phenyl-3-furoxancarbonitrile] | 64.2 | 93.3 | 93.2 (inactive) | 122 (inactive)
8 | CCCCCC=CCC=CCCCCCCCC(=O)NCC(=O)O [N-Linoleoylglycine] | 105 | 101 | 96.8 (inactive) | 103 (inactive)
9 | COc1c2occc2c(OC)c2c(=O)cc(C)oc12 [Khellin] | 101 | 76.6 | 111 (inactive) | 100 (inactive)
10 | O=C1NC(=O)c2c1c1c3ccccc3[nH]c1n1cncc21 [Isogranulatimide] | 87.7 | 96.4 | 90 (inactive) | 134 (inactive)
11 | COc1ccc(-c2cc3c(C)nc(N)nc3n(C3CCC(OCCO)CC3)c2=O)cn1 (configuration not stated) | 35 | 51 | 97.8 (inactive) | 191 (active)
12 | CCCCc1oc2ccccc2c1C(=O)c1cc(I)c(OCCN(CC)CC)c(I)c1.Cl [Amiodarone hydrochloride] | 98.5 | 92 | 98.9 (inactive) | 101 (inactive)
13 | CCOc1cc2ncnc(Nc3cccc(Br)c3)c2cc1OCC [Compound 56] | 76.2 | 94 | 92.6 (inactive) | 144 (active)
14 | O=c1ccc2ccc(O)c(O)c2o1 [Daphnetin] | 106 | 87.6 | 100 (inactive) | 95.2 (inactive)
15 | CC(=O)OC(C)C[N+](C)(C)C.[Cl-] (stereo not drawn) [Acetyl-beta-methylcholine chloride] | 110 | 94.7 | 96.2 (inactive) | 88.4 (inactive)
16 | NC(=O)c1noc([C@H](CCCC2CCCCC2)CC(=O)NO)n1 | 73.8 | 95.6 | 99.6 (inactive) | 109 (inactive)
17 | O=C(O)c1cc(N(Cc2ccccc2O)Cc2ccccc2O)ccc1O [Lavendustin B] | 102 | 95.2 | 94.5 (inactive) | 93.1 (inactive)
18 | O=C1CCc2ccc(OCCCCN3CCN(c4cccc(Cl)c4Cl)CC3)cc2N1 [Aripiprazole] | 95.5 | 97 | 96.2 (inactive) | 126 (inactive)
19 | CCOc1ccc2ccc(=O)oc2c1 [7-ethoxy-2H-chromen-2-one] | 99.7 | 108 | 93.7 (inactive) | 103 (inactive)
20 | C=Cc1c(C)c2cc3[nH]c(cc4nc(cc5nc(cc1[nH]2)C(C)=C5CCC(=O)O)C(CCC(=O)O)=C4C)c(C)c3C=C [Protoporphyrin IX disodium] | 103 | 86.7 | 100 (inactive) | 100 (inactive)
21 | N#Cc1cnc2cnc(NCc3cccnc3)cc2c1Nc1ccc(F)c(Cl)c1 [Tpl2 Kinase Inhibitor] | 69.9 | 74.3 | 92.6 (inactive) | 185 (active)
22 | CN(C)c1nc(N)c(C(=O)N=C(N)N)nc1Cl.Cl [5-(N,N-Dimethyl)amiloride hydrochloride] | 99.9 | 89.7 | 96.1 (inactive) | 103 (inactive)
23 | COc1cc2c(c(OC)c1OC)-c1c(cc3c(c1OC)OCO3)C[C@H](C)[C@@](C)(O)C2 | 97.6 | 95.4 | 96.3 (inactive) | 101 (inactive)
24 | CCCCCCCCC=CCCCCCCCCCC(=O)O [11(Z)-Eicosenoic acid] | 105 | 105 | 98.9 (inactive) | 101 (inactive)

Row | SMILES | cell number [1] | cell number [2] | H1.0 immunofluorescence intensity [3] | H1.0 immunofluorescence intensity [4]
25 | COc1c2c(nc3ccccc13)OC(C(C)(O)CO)C2 (configuration not stated) [Dubinidine] | 102 ± 7.2 | 104 ± 5.6 | 96.1 (inactive) | 106 (inactive)
26 | CC1OC(OC2C(O)CC(OC3C(O)CC(OC4CCC5(C)C(CCC6C5CCC5(C)C(C7=CC(=O)OC7)CCC65O)C4)OC3C)OC2C)CC(O)C1O (configuration not stated) [Digitoxin] | 58.4 | 48.4 | 127 (active) | 121 (inactive)
27 | CC(C)C(=O)c1c(C(C)C)nn2ccccc12 [Ibudilast] | 101 ± 4.1 | 97.7 ± 1.3 | 93.1 (inactive) | 94.5 (inactive)
28 | CC(=O)OC1(C(C)=O)CCC2C3C=C(Cl)C4=CC(=O)C5CC5C4(C)C3CCC21C (configuration not stated) [Cyproterone acetate] | 91.8 | 99.8 | 92.2 (inactive) | 98.5 (inactive)
29 | CC(=O)OC1CC2(C)C(CC(O)C3C4(C)CCC(O)C(C)C4CCC32C)C1=C(CCC=C(C)C)C(=O)[O-].[Na+] (configuration not stated) [Fusidic acid sodium] | 105 | 113 | 89.5 (inactive) | 83.5 (inactive)
30 | CC1=CCC2(C)CCC(O)(C(C)C)C2C(OC(=O)c2ccc(O)cc2)C1 (configuration not stated) [Ferutinin] | 102 | 102 | 97.8 (inactive) | 107 (inactive)
31 | Cc1c[nH]c(C=C2C(=O)Nc3ccccc32)c1CCC(=O)O | 101 | 102 | 95.4 (inactive) | 103 (inactive)
32 | O=C(O)CCCC=CCC1C2CCC(O2)C1CNNC(=O)Nc1ccccc1 (configuration not stated) | 102 | 103 | 92.8 (inactive) | 99.7 (inactive)
33 | COc1ccccc1N1CCN(CCCNc2cc(=O)n(C)c(=O)n2C)CC1.Cl [Urapidil hydrochloride] | 101 | 102 | 92.7 (inactive) | 103 (inactive)
34 | Cl.N=c1ccn2c(n1)OC1C(O)C(CO)OC12 (configuration not stated) [Ancitabine hydrochloride] | 73.5 | 50.3 | 109 (inactive) | 92 (inactive)
35 | CCC12CCCN3CCc4c(n(c5ccccc45)C(=O)C1)C32 (single isomer, unassigned; (-)) [(-)-Eburnamonine] | 83.7 | 58.5 | 118 (inactive) | 113 (inactive)
36 | OCCOc1ccc(/C(=C(/CCCl)c2ccccc2)c2ccccc2)cc1 [2-{4-[(1Z)-4-chloro-1,2-diphenyl-1-butenyl]phenoxy}ethanol] | 101 | 96.7 | 100 (inactive) | 96.6 (inactive)
37 | C=C1C(=O)C23C(O)C1CCC2C12COC3(O)C(O)C1C(C)(C)CCC2O (configuration not stated) [Oridonin] | 80.4 | 110 | 93 (inactive) | 111 (inactive)
38 | O=C(OC1Cc2c(O)cc(O)cc2OC1c1cc(O)c(O)c(O)c1)c1cc(O)c(O)c(O)c1 (configuration not stated) [Epigallocatechin gallate] | 105 | 97 | 94.8 (inactive) | 100 (inactive)
39 | CCC(NC(C)C)C(O)c1ccc(O)c2[nH]c(=O)ccc12.Cl (configuration not stated) [Procaterol.HCl] | 101 | 105 | 83.2 (inactive) | 112 (inactive)
40 | O=C(C=Cc1ccc(O)c(O)c1)OCCc1ccccc1 [Caffeic acid phenethyl ester] | 69.1 | 81 | 94.7 (inactive) | 108 (inactive)
41 | C[N+](C)(C)CCCCCC[N+](C)(C)C.[Cl-].[Cl-] [Hexamethonium dichloride] | 98 | 99.9 | 95.6 (inactive) | 87.7 (inactive)
42 | Cn1cc(C2=C(c3ccc(Cl)cc3Cl)C(=O)NC2=O)c2ccccc21 | 86.2 and 92.3 | 100 and 111 | 104 (inactive) and 105 (inactive) | 158 (active) and 136 (inactive)
43 | CCCCCCCCCCCCCCCCCC(=O)NCC(COP(=O)([O-])OCC[N+](C)(C)C)OCC (racemic) [rac-2-Ethoxy-3-octadecanamido-1-propylphosphocholine] | 39 | 54.4 | 183 (active) | 153 (active)
44 | O=C([O-])CCCc1ccccc1.[Na+] [Sodium Phenylbutyrate] | 103 | 106 | 96.4 (inactive) | 97.7 (inactive)
45 | COc1cc(C2c3cc4c(cc3C(OC3OC5COC(C)OC5C(O)C3O)C3COC(=O)C23)OCO4)cc(OC)c1O (configuration not stated) [Etoposide] | 74.1 ± 1.6 | 42.1 ± 4.8 | 125 (active) | 95.1 (inactive)
46 | CN(N=O)C(=O)NC1C(O)OC(CO)C(O)C1O (configuration not stated) [Streptozocin] | 101 | 102 | 96.1 (inactive) | 87.6 (inactive)
47 | CCC1(O)CC2CN(CCc3c([nH]c4ccccc34)C(C(=O)OC)(c3cc4c(cc3OC)N(C)C3C(O)(C(N)=O)C(O)C5(CC)C=CCN6CCC43C65)C2)C1.O=S(=O)(O)O (configuration not stated) [Vindesine sulfate] | 55.4 | 8.86 | 155 (active) | 179 (active)
48 | O=c1c2ccccc2[nH]c(=S)n1CCN1CCC(=C(c2ccc(F)cc2)c2ccc(F)cc2)CC1 [Diacylglycerol Kinase Inhibitor II] | 105 ± 1.1 | 93.8 ± 1.5 | 93.9 (inactive) | 94.1 (inactive)

From the supplement of paper PMC7156485
